DT40 TDP1 CPT: DT40-hTDP1 cell growth loss with CPT | 420,000 tested, 12% active | chicken DT40 Tdp1-/-;hTDP1 cells + 20 nM CPT, ATP luminescence, 48 h | AID 686979 | Potency, µM (series often up to 46.2 µM), for inactives: at the highest dose activity change, negative = growth inhibition, hits mostly inhibitors; also: % is scaled to controls: 0 for no effect and ±100 for the full control effect; nearly all actives have a fitted effect of over 55% in size
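Chicken DT40 Tdp1-/- cells stably complemented with human TDP1 were seeded at 400 cells/well in medium containing 20 nM camptothecin, exposed to pin-transferred compounds, and grown at 37 °C for at least 48 hr. Viability was read as ATP luminescence.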
HT1080 IDH1KD tx: HT-1080 IDH1 knockdown cell toxicity (counter line). HT-1080 IDH1 knockdown viability, ATP luminescence, 48 h. Potency, µM (titrated, usually from 46.1 µM), without a hit: top-dose activity, negative = toxicity, most hits filed as cytotoxic. 360,000 tested, 2% active;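 also: 0% = DMSO wells and -100% = cell-free medium wells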
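After a 2 h attachment period, IDH1KD HT-1080 cells took pin-transferred compound for 48 h at 37 °C; ATP-based luminescence after 10 min room-temperature reagent incubation reported viability.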
TGFb SMAD3 inh: TGF-b pathway inhibition; 410,000 tested, 1.2% active; Potency, µM (highest dose often 46.1 µM), for the others: top-dose activity, negative = inhibition, actives largely listed as inhibitors; AID 588855; HepG2 CAGA-GFP TGF-b/SMAD3 reporter, GFP fluorescence, 18 h; TGF-beta stimulated, 500 pg/mL final; also: % is scaled to controls: 0 for no effect and ±100 for the full control effect; nearly all actives have a fitted effect of over 65% in size
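Per well, imaged GFP fluorescence of HEPG2 CAGA-GFP cells gives the signal; cells get compound, then TGF-beta (500 pg/mL final), 18 h at 37 degrees C; %Activity versus -TGF-beta and +DMSO controls.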
HT1080NT lethal: kills 2HG-producing HT-1080-NT fibrosarcoma cells; Potency, µM (doses to about 46.1 µM), for the others: at the highest dose activity, negative = less viability, actives largely listed as cytotoxic; AID 686970; 360,000 tested, 1.6% active; HT-1080-NT fibrosarcoma viability, CellTiter-Glo ATP luminescence, 48 h;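 also: NT is the 2HG producing partner of a matched IDH1 knockdown line; 0% = DMSO-treated cells and -100% = media-only wells without cells; nearly all actives have a fitted effect of over 55% in size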
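A 48-hour cytotoxicity screen used HT-1080-NT cells plated 2 hours before compound delivery. ATP-based CellTiter-Glo luminescence measured viability, normalized to DMSO and no-cell controls.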
DT40 TDP1 no CPT: qHTS for Inhibitors of human tyrosyl-DNA phosphodiesterase 1 (TDP1): qHTS in cells in absence of CPT; DT40 Tdp1-/- hTDP1 cells, no CPT, ATP luminescence, 48 h; Potency, µM (series often up to 46.2 µM), without a hit: at the highest dose activity change, negative = growth inhibition, actives largely listed as inhibitors; 420,000 tested, 15% active; also: % is scaled to controls: 0 for no effect and ±100 for the full control effect; nearly all actives have a fitted effect of over 55% in size
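Readout: luminescence from CellTiter-Glo after 30 min in the dark at RT. Cells: DT40 Tdp1-/- with stable hTDP1, 400/well. Exposure: compounds alone, ≥48 hr, 37 °C.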
HepG2 tox-1: counter-screen for TGF-b inhibitors: cytotoxicity in HepG2 cells; Potency, µM (doses to about 46.1 µM), for the others: at the highest dose activity change, negative = cytotoxicity, hits mostly cytotoxic; 410,000 tested, 0.76% active; AID 588856; HepG2 CAGA-GFP viability, ATP luminescence, 18 h
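HepG2 CAGA-GFP cells (1000/well, DMEM with 1% FBS) received compound, then TGF-beta at 500 pg/mL final, and were incubated 18 hours at 37 degrees C. Viability was read by CellTiter-Glo luminescence. Media-only wells were set as complete cell-killing and DMSO as no toxicity.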
TGFb CAGA inh: TGF-b pathway inhibition, cherry-pick retest; shares compounds with TGFb SMAD3 inh; 1,600 tested, 63% active; HepG2 CAGA-GFP TGF-b reporter, GFP fluorescence, 18 h; cells stimulated with TGF-beta, 500 pg/mL; Potency, µM (series often up to 46.1 µM), for inactives: top-dose activity, negative = inhibition, hits mostly inhibitors; AID 720534; also: % is scaled to controls: 0 for no effect and ±100 for the full control effect; nearly all actives have a fitted effect of over 65% in size
HepG2 tox-2: counter-screen for TGF-b inhibitors: cytotoxicity in HepG2 cells; shares compounds with TGFb SMAD3 inh; HepG2 CAGA-GFP viability, ATP luminescence, 18 h; cells stimulated with TGF-beta, 500 pg/mL; Potency, µM (top dose mostly 46.1 µM), for inactives: top-dose activity, negative = cytotoxicity, most hits filed as inhibitors; 1,600 tested, 27% active; also: % is scaled to controls: 0 for no effect and ±100 for the full control effect; nearly all actives have a fitted effect of over 70% in size
CCL64 TGFb inh: orthogonal confirmation of TGF-b inhibitors in CCL64 cells | shares compounds with TGFb SMAD3 inh | CCL64 CAGA-GFP reporter, TGF-b stimulated, GFP fluorescence, 18 h | Potency, µM (titrated, usually from 46.1 µM), without a hit: at the top dose activity, negative = inhibition, actives largely listed as inhibitors | 1,600 tested, 41% active | AID 720536; also: nearly all actives have a fitted effect of over 65% in size
TGFb COP inh: blocks TGF-b signaling in HepG2 COP reporter. shares compounds with TGFb SMAD3 inh. HepG2 COP-GFP TGF-b reporter, GFP fluorescence, 18 h; cells stimulated by added recombinant TGF-beta. Potency, µM (series often up to 46.1 µM), without a hit: top-dose activity, negative = inhibition, most hits filed as inhibitors. 1,600 tested, 3% active; also: nearly all actives have a fitted effect of over 70% in size
The depositor's hits bear a star; [ ] = another dose, or the depositor's remark. Hits are enriched below; roughly 17% of the tested compounds scored in any of these assays. Calls follow the shape of the dose curve; as a rule, active = well fitted curve in the direction sought with a large enough effect; inconclusive = small, poorly fitted or top-dose-only effect, or another doubt; inactive = no such curve, though single readings can be large; an effect the other way counts as inactive or inconclusive. Potency is read from the fitted curve at half-maximal effect.

`CN(C)CCN(C(=O)C1CCN(S(=O)(=O)c2cccs2)CC1)c1nc2c(F)cccc2s1` gave DT40 TDP1 CPT -19%, HT1080 IDH1KD tx -1%, TGFb SMAD3 inh inconclusive, HT1080NT lethal 1%, DT40 TDP1 no CPT -25% and HepG2 tox-1 -20%.
Screening CN(C)CCN1C(=O)C(=O)/C(=C(/O)c2ccc(S(=O)(=O)N3CCOCC3)cc2)C1c1ccccc1 (stereo unspecified) returned DT40 TDP1 CPT -7%, HT1080 IDH1KD tx -21%[9.24 µM], TGFb SMAD3 inh -2%, HT1080NT lethal -21%, DT40 TDP1 no CPT -3% and HepG2 tox-1 -7%.
C[n+]1cn(Cc2cc(Cl)ccc2OC(F)F)c2ccccc21 was read as DT40 TDP1 CPT inconclusive, HT1080 IDH1KD tx -17%, TGFb SMAD3 inh 0%, HT1080NT lethal 2%, DT40 TDP1 no CPT inconclusive and HepG2 tox-1 -3%.
For CCN(CC)S(=O)(=O)c1ccc2c(c1)N(CC(=O)NCCCN1CCN(c3ccc(OC)cc3)CC1)C(=O)CO2 the results were DT40 TDP1 CPT -23%, TGFb SMAD3 inh -19%, DT40 TDP1 no CPT inconclusive and HepG2 tox-1 -6%.
Screening COc1cc2ccccc2cc1C(=O)N1CCN(C(C)=O)CC1 returned DT40 TDP1 CPT 16%, HT1080 IDH1KD tx 4%, TGFb SMAD3 inh 0%, HT1080NT lethal 0%, DT40 TDP1 no CPT 0% and HepG2 tox-1 6%.
`Cc1nnc(SCC(=O)N/N=C/c2cn(-c3ccccc3)nc2-c2ccccc2)n1-c1ccccc1` gave DT40 TDP1 CPT inconclusive, HT1080 IDH1KD tx inconclusive, TGFb SMAD3 inh 7.1µM*, HT1080NT lethal inconclusive, DT40 TDP1 no CPT inconclusive, HepG2 tox-1 0%, TGFb CAGA inh inconclusive, HepG2 tox-2 -23%, CCL64 TGFb inh inconclusive and TGFb COP inh 8%.
Screening CCCC(=O)NC(c1ccc(Cl)cc1)c1ccc2cccnc2c1O (stereo unspecified) returned DT40 TDP1 CPT 4.1µM*, HT1080 IDH1KD tx inconclusive, TGFb SMAD3 inh inconclusive, HT1080NT lethal inconclusive, DT40 TDP1 no CPT 4.1µM*, HepG2 tox-1 -20%, TGFb CAGA inh inconclusive, HepG2 tox-2 inconclusive, CCL64 TGFb inh 5.2µM* and TGFb COP inh 28%.
`Cc1ccccc1Cn1ccc(NC(=O)c2cnn3c2NC(c2ccccc2)CC3C(F)(F)F)n1` (stereo unspecified) gave DT40 TDP1 CPT inconclusive, HT1080 IDH1KD tx inconclusive, TGFb SMAD3 inh 7.9µM*, HT1080NT lethal inconclusive, DT40 TDP1 no CPT inconclusive, HepG2 tox-1 -39%, TGFb CAGA inh inconclusive, HepG2 tox-2 inconclusive, CCL64 TGFb inh 23µM* and TGFb COP inh 40%.
For CCOC(=O)N/N=C/c1cn(Cc2ccc(Cl)cc2)c2ccccc12 the results were DT40 TDP1 CPT inconclusive, HT1080 IDH1KD tx -22%, TGFb SMAD3 inh 13µM*, HT1080NT lethal -20%, DT40 TDP1 no CPT -25%, HepG2 tox-1 -42%, TGFb CAGA inh 4.1µM*, HepG2 tox-2 2.6µM*, CCL64 TGFb inh 5% and TGFb COP inh 42%.
O=S(=O)(c1ccc(NC(=S)NN=Cc2ccccc2O)cc1)N1CCCCC1 was read as DT40 TDP1 CPT 4.6µM*, HT1080 IDH1KD tx inconclusive, TGFb SMAD3 inh 13µM*, HT1080NT lethal -11%, DT40 TDP1 no CPT 5.8µM*, HepG2 tox-1 -6%, TGFb CAGA inh 16µM*, HepG2 tox-2 inconclusive, CCL64 TGFb inh inconclusive and TGFb COP inh 1%.
Screening Cc1ccc(-c2cc(C(=O)NCc3ccco3)c3ccccc3n2)o1 returned DT40 TDP1 CPT inconclusive, HT1080 IDH1KD tx -9%, TGFb SMAD3 inh -22%, HT1080NT lethal -25%, DT40 TDP1 no CPT inconclusive and HepG2 tox-1 2%.
`COC(=O)CCC/C=C1/SCC(NC(=O)c2ccccc2)/C1=N/O` (stereo unspecified) gave DT40 TDP1 CPT -16%, HT1080 IDH1KD tx -10%, TGFb SMAD3 inh -4%, HT1080NT lethal -4%, DT40 TDP1 no CPT -14% and HepG2 tox-1 29%.
`O=C(Cc1ccc(NC(=O)C2CCN(C(=O)c3ccccc3)CC2)cc1)Nc1ccc(C(=O)N2CCOCC2)cc1` gave DT40 TDP1 CPT -16%, HT1080 IDH1KD tx -4%, TGFb SMAD3 inh 4%, HT1080NT lethal 12%, DT40 TDP1 no CPT -1% and HepG2 tox-1 1%.
For CCOC(=O)N1CCN(Cc2ccc(O)c3ncccc23)CC1 the results were DT40 TDP1 CPT 0.58µM*, HT1080 IDH1KD tx 6.5µM*, TGFb SMAD3 inh 7.1µM*, HT1080NT lethal 21µM*, DT40 TDP1 no CPT 0.65µM*, HepG2 tox-1 -48%, TGFb CAGA inh inconclusive, HepG2 tox-2 inconclusive, CCL64 TGFb inh 5.8µM* and TGFb COP inh 0%.
For C[C@H](NC(=O)[C@@H]1CCCN1C(=O)[C@@H]1CCCN1C(=O)c1cccc2ccccc12)c1ccccc1 the results were DT40 TDP1 CPT -28%, HT1080 IDH1KD tx 5%, HT1080NT lethal -1% and DT40 TDP1 no CPT inconclusive.
`CCOc1cccc(CC(=O)NCc2ccc3c(c2)CCN3C(=O)c2ccc(F)cc2)c1OCC` gave DT40 TDP1 CPT -14%, TGFb SMAD3 inh inconclusive, DT40 TDP1 no CPT inconclusive and HepG2 tox-1 -8%.

Screening results as filed in PubChem.
